Assay results as given in paper PMC13494018.
Values without a mark were called inactive. How the calls were made is not given here.

Target: CD276, Q5ZPR3
Sequence (Q5ZPR3 whole entry): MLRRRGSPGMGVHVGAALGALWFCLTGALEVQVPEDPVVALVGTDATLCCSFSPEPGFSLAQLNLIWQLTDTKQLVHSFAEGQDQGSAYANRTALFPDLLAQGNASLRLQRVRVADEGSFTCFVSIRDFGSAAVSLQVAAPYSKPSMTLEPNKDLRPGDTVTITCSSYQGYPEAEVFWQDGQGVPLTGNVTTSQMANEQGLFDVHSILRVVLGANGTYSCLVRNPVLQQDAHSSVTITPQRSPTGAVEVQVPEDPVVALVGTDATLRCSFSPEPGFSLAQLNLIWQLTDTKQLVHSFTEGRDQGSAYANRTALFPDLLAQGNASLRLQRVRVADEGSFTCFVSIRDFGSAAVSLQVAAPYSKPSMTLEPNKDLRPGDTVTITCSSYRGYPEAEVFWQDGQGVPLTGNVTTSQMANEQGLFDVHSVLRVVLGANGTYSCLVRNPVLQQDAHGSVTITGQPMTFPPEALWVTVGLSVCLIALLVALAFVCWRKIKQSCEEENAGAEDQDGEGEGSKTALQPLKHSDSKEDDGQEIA

Row | Binder | binding in a display sort
1 | design_614_ef6b398b-10cb-4a07-8087-96dafb4f9c83_2152_dldesign_0_cycle1_af2pred (protein) GAAEEERRRHQEAVERAEAAVKELEALAKQLAADPHGAVFAQAMVDQARRALEEAKTGDLETAEEALRVITSNLEMAKAIL | not found
2 | design_614_ef6b398b-10cb-4a07-8087-96dafb4f9c83_2192_dldesign_0_cycle1_af2pred (protein) AAAALQAATIALGSLRALAESARRSNAESAKKLAELAEDLAADAKANAAKAAADPAYAAQAKAVAEEAKRALEETKRIAEEKAEA | not found
3 | design_615_ab801fab-270b-4f6a-b2b5-83c165df418c_0_dldesign_0_cycle1_af2pred (protein) AAAERLAQRLEAARLIAEAAGVPEEVARRVAELVADPATFPEAVALAKAVGGGAMLILAAARSGSLENARKMAEAAA | not found
4 | design_615_ab801fab-270b-4f6a-b2b5-83c165df418c_67_dldesign_0_cycle1_af2pred (protein) AVKEEAQKVLAESLEYMEKYKDDKEVVAEFNKAANYASKAITGPEETGKEYLAKAKEYLEKGKALAKEKEA | not found
5 | design_615_ab801fab-270b-4f6a-b2b5-83c165df418c_110_dldesign_0_cycle1_af2pred (protein) SAELAKLNGEALELAKLGAEEGAEYAEKAMELVIEAARLAGDEEGAKYAEEMREEALKAAKESPKEAAQIVMTALSRVFSRIAA | not found
6 | design_615_ab801fab-270b-4f6a-b2b5-83c165df418c_121_dldesign_0_cycle1_af2pred (protein) GKDEELAKEAKKIAEAAEGVAASALALAAQPGLLAAAAAFARKAAEELERLGKENSKELEKVAKKEAKRAKEAAERVEAALKAATA | not found
7 | design_615_ab801fab-270b-4f6a-b2b5-83c165df418c_137_dldesign_0_cycle1_af2pred (protein) MEKEKELLKKAKELYEAAKTMAEVAKNAVALGHRSGALAAIKGIEQAAKAIEELAKEAKDEEVKKKIKELAKEAKKLAEEMKKLAEKA | not found
8 | design_615_ab801fab-270b-4f6a-b2b5-83c165df418c_149_dldesign_0_cycle1_af2pred (protein) AAAALEAIRDEGAATLTALAGPQLGALFRVAVQAAISGKLELAEQLLDAVVAEAAAINPAAAEKAKELKALALAIARA | not found
9 | design_615_ab801fab-270b-4f6a-b2b5-83c165df418c_153_dldesign_0_cycle1_af2pred (protein) SAAGEIGAKAIEAMKKAYEYAKLYESGEDEKAKEKAKEAAEKLKELAKEAAKAGAAGARLAKVAKASAENALKIAKE | not found
10 | design_615_ab801fab-270b-4f6a-b2b5-83c165df418c_209_dldesign_0_cycle1_af2pred (protein) SAQAQEAATRAAEALARHLARQVAEHGVSDADFEGNVDILVALGRQSAAAGEAAAAVLEEAKAADPERFGAAAERLKAAAAEAK | not found
11 | design_615_ab801fab-270b-4f6a-b2b5-83c165df418c_234_dldesign_0_cycle1_af2pred (protein) LEESARKAAELALDLAKYAAANPATAPQALASIAGLARNAIEAGAEAAKLMAEALKKGAEYVAKNGTAAQAEQVKAIRERAERGAREA | not found
12 | design_615_ab801fab-270b-4f6a-b2b5-83c165df418c_246_dldesign_0_cycle1_af2pred (protein) AEREEAALAEAEKALAEAKKLVEAALADPATAATTVGEATALLTAAIERASREVSPERALEVAQEAARIQADGIKALA | not found
13 | design_615_ab801fab-270b-4f6a-b2b5-83c165df418c_251_dldesign_0_cycle1_af2pred (protein) AAAAAEAAAVQARGGALLDELKERTSELSPEAVSRASLLLTRGLTYASQPATLAEGRRYVDEAEAIIRSA | not found
14 | design_615_ab801fab-270b-4f6a-b2b5-83c165df418c_555_dldesign_0_cycle1_af2pred (protein) AAAALAAAAAAARAAATAALAETLELAEEAQRLGDSETSLALSRQANRIAGLYIAGVRDPRLAPEAGKRAEELRREAERLYKEAL | not found
15 | design_615_ab801fab-270b-4f6a-b2b5-83c165df418c_597_dldesign_0_cycle1_af2pred (protein) AAAAEAITKATLAAIEKTAEKIVEAAEKATPEEAKKLAESVKKLAETGVGIATAASPELGKEAKEKAEKLKEKAKEAVKKVKE | not found
16 | design_615_ab801fab-270b-4f6a-b2b5-83c165df418c_622_dldesign_0_cycle1_af2pred (protein) VTPEEAHQALASTVMRLAQQLGLSGGAISTGLRLASEAARAFAEDPEKMRKVVEEGAKKIEALEGEKGKVVGEELRRKAEEIVA | not found
17 | design_615_ab801fab-270b-4f6a-b2b5-83c165df418c_650_dldesign_0_cycle1_af2pred (protein) SSEREVLEAEGREWGRLIAAADAVSPALAAEVARALAEKAVADPGFLYALNVAVATVAREGSPAAAAVARAALAEASKAVIAKL | not found
18 | design_615_ab801fab-270b-4f6a-b2b5-83c165df418c_662_dldesign_0_cycle1_af2pred (protein) AAAQAKALAAEAKAYIAKAKEAAAAGNLGEAAQLASKALLKAAQAANLDPAFAPVLDEAQATVEAIAAAQAAAA | not found
19 | design_615_ab801fab-270b-4f6a-b2b5-83c165df418c_671_dldesign_0_cycle1_af2pred (protein) SPDAVAARGYLAMLRAAVAELERAAEELARDPEKAAEARALVERARALLAEAEALLADPAQAAAAAAAARAALEEVLEFIRRARELAA | not found

Row | Binder | binding in a display sort
20 | design_615_ab801fab-270b-4f6a-b2b5-83c165df418c_702_dldesign_0_cycle1_af2pred (protein) GEELREKAEKEAKQTLELVEGALEYAKTASPEAAALMEKALEEVKKLIELGKKSDAEEYAKYVEKARKVAFNAIAQATALIAA | not found
21 | design_615_ab801fab-270b-4f6a-b2b5-83c165df418c_706_dldesign_0_cycle1_af2pred (protein) ASAARMAEIQAKGEEVAEKAKEKYKELLERLPDPEEALAEARAYLREVGAQYSGAVLGYALSLFESWAEEEL | not found
22 | design_615_ab801fab-270b-4f6a-b2b5-83c165df418c_776_dldesign_0_cycle1_af2pred (protein) MEEAEEAYREAEEIKRETKAKAEAGTLTAQEAMEALARLEELREKLRELAEEEGEEAEEYYREVNEYAVEVSRIANAVFAAERAA | not found
23 | design_615_ab801fab-270b-4f6a-b2b5-83c165df418c_806_dldesign_0_cycle1_af2pred (protein) AAQAQAIEQLEKLIETAKELAKERPEEKEEILGKAHETAGQVLTLIAKGLQDPATAEQALKLAQAKLKEMEKKLKEAKA | not found
24 | design_615_ab801fab-270b-4f6a-b2b5-83c165df418c_863_dldesign_0_cycle1_af2pred (protein) AQAAEAALRTAEAVVRRAEEAIARGASPEELRALAKLAEVVAESLLAVAKTASPEQAKRLEEAAERARRAAEEARRAAERLEREAA | not found
25 | design_615_ab801fab-270b-4f6a-b2b5-83c165df418c_921_dldesign_0_cycle1_af2pred (protein) SAALKAALAALDAAEKAAEAADPEVAAIVRATREAVKKAPDEVAAKAAQMATAIESLAKAGFVASARATARNLLAYVSAAVAAAE | not found
26 | design_615_ab801fab-270b-4f6a-b2b5-83c165df418c_1027_dldesign_0_cycle1_af2pred (protein) KEALEKAKKEAEKILKEAAEKVSPEVAKYVEEAAKQPTIEEMIHKVLLAAAKAGQVNLEDGKILLEAAEKIAAIYKKAKEE | not found
27 | design_615_ab801fab-270b-4f6a-b2b5-83c165df418c_1064_dldesign_0_cycle1_af2pred (protein) AREQAQQALDFALANAQLIAQRRGEAGKRLAELVQKALEADEEEALKYLEEAIRLAEELAKDPAVAALARAAILALREARRLLE | not found
28 | design_615_ab801fab-270b-4f6a-b2b5-83c165df418c_1097_dldesign_0_cycle1_af2pred (protein) SEAMKTAGAKILTATAASLERQLAEARANPGELRPRAAALAQLAAQLAESAKAIGDEETAARLAAISAEAAALAA | not found
29 | design_615_ab801fab-270b-4f6a-b2b5-83c165df418c_1174_dldesign_0_cycle1_af2pred (protein) ADEEDLAAAKKRLEDTKKLVEINLTMANQGPLGAKAAIASLNTQIKVLEAAKKAATPAAQPELDKAIAIAKAALAEAKAKAAA | not found
30 | design_615_ab801fab-270b-4f6a-b2b5-83c165df418c_1179_dldesign_0_cycle1_af2pred (protein) SPTEIAGKAVREIQELTEQAIANPETAEQLAAEAKKVAEEAGKKTGEGLAQLLKNVAAQREKEVQAALAA | not found
31 | design_615_ab801fab-270b-4f6a-b2b5-83c165df418c_1187_dldesign_0_cycle1_af2pred (protein) AAAEEVARRGASALAAGQNLIEMAKAASPEAAAVATAALAQAKALLAQGTPEAAEQAQQVINDAMAQVSKIMIAAA | not found
32 | design_615_ab801fab-270b-4f6a-b2b5-83c165df418c_1262_dldesign_0_cycle1_af2pred (protein) KEAAEKAAEKKAEEIKKIAEIAGGAVSPEDAAKIKKEAEEKIEELKKFAKESTPEEAEKYGQELVLEFSQSATKVMVAAAKAA | not found
33 | design_615_ab801fab-270b-4f6a-b2b5-83c165df418c_1266_dldesign_0_cycle1_af2pred (protein) AAALEEAKAQLKKLAEELLEKSKEAAKLGSDAAIAVTSKYVAKGSALLVQYPEVSSEPLVEAVKEASKLIKEA | not found
34 | design_615_ab801fab-270b-4f6a-b2b5-83c165df418c_1503_dldesign_0_cycle1_af2pred (protein) AAALAAAQAAAGATALETLEVASKAAKAGSPEVAAEANKLAQQATQLAQQAAQGDLATAKAQLAAIQKLLAQAKELLKK | not found
35 | design_615_ab801fab-270b-4f6a-b2b5-83c165df418c_1575_dldesign_0_cycle1_af2pred (protein) GEEEEKKKKEKFEEAAEKVNKGLALASQAALADPKYQPVLAKVVELAKEAEKLKKEGKAEEALKKAEEAYEVAKKALAAVKAA | not found
36 | design_615_ab801fab-270b-4f6a-b2b5-83c165df418c_1665_dldesign_0_cycle1_af2pred (protein) MEEEKEKEKYIKELKKAAEEAIKTAKEAAKLDPKAGGALLKYVEASGKQALENAEKGDLETAKNQLEFMKQVLEIAKGTLAALKAA | not found
37 | design_615_ab801fab-270b-4f6a-b2b5-83c165df418c_1763_dldesign_0_cycle1_af2pred (protein) EELVERLRLMRDVVAAALAAAGLDADAFAALLEAAAAAAREDPARAVELLARVAERAEELAAKASPLQRGVLRFAVTVARGAAAALA | not found
38 | design_615_ab801fab-270b-4f6a-b2b5-83c165df418c_1773_dldesign_0_cycle1_af2pred (protein) SETAEEARRAVERLKEAAKKLAKAGTPEHAGYAEGLVTTTTALVERLLAAGREEEALRAARRALERAERLLKKALA | not found
